SRC3 TRFRET art = counter-screen for PPARgamma SRC-3 recruitment agonists: TR-FRET artefact | 0.39% of 99,000 active | TR-FRET ratio at 8 µM | PPARgamma/SRC-3 format; hits give high values
SRC1 TRFRET art = flags TR-FRET format artefacts in PPARgamma SRC-1 recruitment agonist screen; 0.34% of 99,000 active; AID 1051; TR-FRET ratio at 8 µM; TR-FRET detection artefact counter-screen, emission ratio; hits give high values; in the data active = TR-FRET ratio above about 2300
PPARg SRC3 recr = PPARgamma-driven SRC-3 recruitment agonism. biochemical PPARgamma/SRC-3 coactivator recruitment assay. AID 731. activation, % at 8 µM. 0.26% of 200,000 active. P37231; in the data active = activation above about 23%;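 also: 0% = DMSO and 100% = reference agonist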
Target sequence (P37231 whole entry, looked up): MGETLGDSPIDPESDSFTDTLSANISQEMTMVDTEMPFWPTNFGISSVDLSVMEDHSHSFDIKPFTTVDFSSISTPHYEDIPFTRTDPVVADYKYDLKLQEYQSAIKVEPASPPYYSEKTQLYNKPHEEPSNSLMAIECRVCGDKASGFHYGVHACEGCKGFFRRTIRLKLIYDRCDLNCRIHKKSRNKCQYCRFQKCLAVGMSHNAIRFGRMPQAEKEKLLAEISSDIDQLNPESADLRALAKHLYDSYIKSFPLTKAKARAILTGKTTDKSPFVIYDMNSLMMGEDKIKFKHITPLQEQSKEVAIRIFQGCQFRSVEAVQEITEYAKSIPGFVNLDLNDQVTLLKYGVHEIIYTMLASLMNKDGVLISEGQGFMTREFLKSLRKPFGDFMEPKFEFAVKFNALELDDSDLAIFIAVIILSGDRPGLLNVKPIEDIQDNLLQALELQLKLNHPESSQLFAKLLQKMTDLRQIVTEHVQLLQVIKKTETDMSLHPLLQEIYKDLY
PPARg SRC-2 ag = promotes SRC-2 coactivator recruitment by human PPARgamma; activation, % at 8 µM; P37231; 0.34% of 200,000 active; PPARgamma LBD-SRC-2 recruitment, biochemical; in the data active = activation above about 22%;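 also: 0% = vehicle and 100% = reference agonist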
PPARg SRC-1 ag = agonists of human PPARgamma SRC-1 coactivator recruitment. P37231. PPARgamma-SRC-1 coactivator recruitment biochemical assay. activation, % at 8 µM. 0.41% of 200,000 active. AID 631; in the data active = activation above about 19%;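 also: 0% = DMSO and 100% = reference agonist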
SRC2 TRFRET art = counter-screen for PPARgamma SRC-2 recruitment agonists: TR-FRET artefact | 0.4% of 200,000 active | AID 1049 | hits give high values | TR-FRET ratio at 8 µM
PPARg SRC2 ag = human PPARgamma SRC-2 recruitment agonism, confirmation; shares compounds with PPARg SRC3 recr; biochemical SRC-2 recruitment by PPARgamma; activation, % at 8 µM; 52% of 790 active; AID 1297; in the data active = activation above about 22%;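 also: 0% = vehicle alone and 100% = reference agonist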
PPARg SRC1 ag = confirmation of agonists of SRC-1 recruitment by human PPARgamma; shares compounds with PPARg SRC3 recr; PPARgamma–SRC-1 coactivator recruitment biochemical assay; activation, % at 8 µM; 43% of 790 active; in the data active = activation above about 20%;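 also: 0% = vehicle wells and 100% = reference agonist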
PPARg SRC3 conf = confirmation of agonists of SRC-3 recruitment by human PPARgamma; shares compounds with PPARg SRC3 recr; AID 1301; activation, % at 8 µM; biochemical PPARgamma-SRC-3 coactivator recruitment, agonist mode; 29% of 790 active; in the data active = activation above about 24%;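 also: 0% = vehicle wells and 100% = reference agonist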
An asterisk follows results filed as active; x = no result given. In the library only some 0.84% were active in any assay of this set; here they are far more common. Rule as the data show it, unless noted: active = TR-FRET ratio above about 2000; inactive = the rest.

SMILES | SRC3 TRFRET art | SRC1 TRFRET art | PPARg SRC3 recr | PPARg SRC-2 ag | PPARg SRC-1 ag | SRC2 TRFRET art | PPARg SRC2 ag | PPARg SRC1 ag | PPARg SRC3 conf
CCc1cc(=O)oc2cc(C)cc(O)c12 | x | x | 50* | 42* | 37* | 2296* | 40* | 27* | 27*
O=C1CCCN1CCCNC(=S)Nc1ccc(Nc2ccccc2)cc1 | 1767 | 2144 | 11 | 14 | 24* | 1621 | 9 | 5 | 5
S=c1nc(-c2ccccc2Br)[nH][nH]1 | x | x | 13 | 4 | 2 | 1310 | x | x | x
CC(C)Cc1c2c([nH]c(=S)c1C#N)CCCC2 | 1737 | 1994 | 4 | 4 | 11 | 1622 | x | x | x
Cc1ccc(NC(=O)CCNCc2ccco2)cc1S(=O)(=O)N(C)C | 1451 | 1857 | 1 | 1 | 6 | 1469 | x | x | x
O=C(COc1cccc2cccnc12)Nc1ccccc1N1CCOCC1 | 1774 | 1827 | 4 | -4 | 3 | 1665 | x | x | x
CCN(CC)CCNC(=O)CSc1c2c(nc3cc(Cl)ccc13)CCCC2 | 2600* | 3055* | 25* | 47* | 23* | 2230* | 33* | 22* | 22
COc1ccc(C(=O)NCC(=O)OCC(=O)N2N=C(c3ccc(Cl)cc3)CC2c2ccco2)cc1OC (configuration not stated) | 1326 | 1546 | -1 | 4 | -5 | 1536 | x | x | x
Nc1nc(-c2c[nH]c3ccccc23)cs1 | x | x | 36* | 13 | 20* | 1857 | 22* | 12 | 13
CCOC(=O)CSc1nc(N)c(C(=O)Nc2ccc(N(C)C)cc2)s1 | x | x | 4 | 10 | 22* | 1889 | 7 | 11 | 6
COCCCNc1oc(-c2cccs2)nc1S(=O)(=O)c1ccc(C)cc1 | 1632 | 1713 | 33* | -2 | 15 | 1478 | 2 | 14 | 16
CC1C/C(=N\NC(=O)c2ccc(NS(=O)(=O)c3ccc(Br)cc3)cc2)CC(C)(C)C1 (configuration not stated) | 1658 | 1821 | 2 | 5 | -4 | 1620 | x | x | x
Cc1cc(-c2sccc2Br)nc(-n2cccc2)n1 | 2170* | 2236 | 10 | 11 | 22* | 1890 | 18 | 14 | 13
O=C(O)c1ccc(Cl)c(S(=O)(=O)Nc2cccc(C(=O)Nc3cccc(C(F)(F)F)c3)c2)c1 | 1398 | 1792 | -2 | -1 | 1 | 1511 | x | x | x
c1ccc(C2=Nc3cccnc3C(c3ccccc3)=NN2)cc1 | 1638 | 1699 | -3 | -3 | 4 | 1431 | x | x | x
COc1ccc2cc3[n+](cc2c1OC)CCc1cc2c(cc1-3)OCO2 | 1328 | 1819 | -2 | 25* | 13 | 1423 | 7 | 7 | 5
O=C(Cc1cccc2ccccc12)Nc1ccc(-c2cc3ccccc3oc2=O)cc1 | x | x | 11 | 8 | 24* | 2296* | 24* | 18 | 10
COC(=O)c1sc(N2C(=O)C(O)=C(C(=O)c3ccc(C)o3)C2c2ccc(F)cc2)nc1C (configuration not stated) | x | x | 20 | 26* | 30* | 2303* | 30* | 23* | 19
COc1ccccc1-c1n[nH]c(=S)o1 | x | x | 59* | 48* | 36* | 2562* | 46* | 35* | 30*
O=C(CSc1nnc(-c2ccc(F)cc2)c2ccccc12)Nc1c(F)cccc1F | 1547 | 1814 | -1 | 17 | 8 | 1603 | x | x | x
CCOc1ccc(NC(=S)NC(C)C(c2ccccc2)N2CCN(C)CC2)cc1 (configuration not stated) | 1519 | 1662 | 2 | 3 | 8 | 1416 | x | x | x
S=c1nc(-c2cc(Cl)ccc2Cl)[nH][nH]1 | 2092* | 2654* | 15 | 27* | 20 | 2272* | 24* | 19 | 17
O=C1CC(Sc2nnc(-c3ccccc3)o2)C(=O)N1c1ccccc1 (configuration not stated) | x | x | 31* | 39* | 20* | 1657 | 28* | 21* | 16
CN(C)c1ccc(/C=C/c2ccc3ccccc3[n+]2C)cc1 | 2738* | 3396* | 59* | 94* | 66* | 2876* | 41* | 33* | 31*
Cc1cc(C)c(NC(=O)CSc2nc3ccc(NC(=O)CSc4nnnn4Cc4ccccc4)cc3s2)c(C)c1 | x | x | 15 | 24* | 10 | 1906 | 9 | 10 | 8
